From PubChem BioAssay AID624173 (National Center for Advancing Translational Sciences (NCATS), 2012)
About 490 (0.12%) of roughly 410,000 compounds were called active. Entries that show only a call come without a potency. About 1% were inconclusive and are not listed. Calls come from the whole dose curve; as a rule, active = well fitted inhibition curve with a large enough effect; inconclusive = small, poorly fitted or top-dose-only effect; inactive = flat fitted curve, though single readings scatter. This excerpt belongs to a sample that is enriched for actives.

The compounds below were run against pyruvate kinase (Trypanosoma brucei) (UniProt Q57TT1) (assay: qHTS of Trypanosoma Brucei Inhibitors). Details: TbPYK enzyme, Kinase-Glo Plus ATP luminescence, 45 min; series mostly up to 76.8 µM.
Excerpt: Members of the Trypanosomatidae family of parasitic protozoans cause a spectrum of diseases throughout the tropical and subtropical world. Sleeping sickness, caused by two subspecies of Trypanosoma brucei, is endemic to areas of sub-Saharan Africa, while Chagas' disease, a manifestation of Trypanosoma cruzi infection, is prevalent throughout Central and South America. In addition, many species of Leishmania are responsible for a range of cutaneous and visceral diseases, causing ulcers, destructive lesions and kalaazar, a lethal infection of the viscera. These diseases cause severe public health and economic burdens on populations that are often already caught in a tragic cycle of poverty, poor nutrition and disease. Collectively, parasites of the trypanosomatid family infect 30 million people worldwide (~500 million live in endemic areas), and account for ~130K deaths annually. Existing treatments have developed little in the past 50 years, and suffer from toxicity, poor efficacy and resistance; the goal of this project is to develop lead drugs that will be suitable for entry into pre-clinical trials.
Glycolysis in axenically cultured T. cruzi, representing the intracellular pathogenic stage, is also essential for these parasites. {Engel, 1987} This project aims to discover and optimize selective inhibitors of the glycolytic enzyme pyruvate kinase (PYK) from Trypanosoma brucei, the parasite that causes sleeping sickness. […] Trypanosomatid PYKs show significant differences from their human counterparts including only 47-50% sequence identity and different allosteric and activation properties.{Callens, 1992} To this end, a qHTS was done against the MLSMR to discover inhibitors.
NIH Molecular Libraries Probe Production Network [MLPCN]
NIH Chemical Genomics Center [NCGC]
PI Name: Malcolm Walkinshaw, University of Edinburgh
2 uL of TbPYK/substrate buffer (columns 1-3, 5-48) are dispensed into Greiner white solid bottom 1536-well assay plates; column 4 receives only TEA buffer as 0x TbPYK controls. Compounds are then transferred via Kalypsys pin tool equipped with 1536-pin array (10 nL slotted pins, V&P Scientific, San Diego, CA). Following addition of compound, 2 uL of ADP (130 uM final concentration, all columns) is added to initiate the reaction. The plates are then incubated at room temperature for 45 minutes. Kinase-Glo Plus reagent is added (3 uL) and plates incubated for 10 minutes, before being transferred to a ViewLux high-throughput CCD imager (PerkinElmer) wherein single end-point measurements of luminescence are acquired using a clear filter. All reagents are diluted in an assay buffer consisting of 50 mM TEA (pH 7.2), 100 mM KCl, 10 mM MgCl2, 0.05% BSA and 0.01% Tween-20.
All screening operations will be performed on a fully integrated robotic system (Kalypsys, San Diego, CA) containing one RX-130 and two RX-90 anthropomorphic robotic arms (Staeubli, Duncan, SC). Library plates will be screened starting from the lowest and proceeding to the highest concentration. Vehicle-only plates, with DMSO being pin-transferred to columns 5-48, will be inserted uniformly at the beginning and the end of each library in order to monitor and record any shifts in the background, which can be affected by reagent dispensers or loss in enzyme activity over time. Screening data will be corrected, normalized, and concentration-effect relationships will be derived by using publicly-available curve fitting algorithms developed in-house (http://ncgc.nih.gov/pub/openhts).
Note: nearly all actives have a fitted effect of over 50% in size.
Potency is the fitted concentration of half-maximal effect.

| Compound | Potency |
| --- | --- |
| Cc1cn([C@H]2CC(F)[C@@H](CO)O2)c(=O)[nH]c1=O (stereo partly specified) | inactive |
| Nc1ccccc1SC(C[N+](=O)[O-])c1ccccc1 (stereo unspecified) | 12.6 µM (active) |
| CC(=O)N1CCC2(CCCN(Cc3ccccc3)C2)CC1 | inactive |
| O=c1c(-c2cc(F)cc(F)c2)nc2cnc(Oc3ccccc3)nc2n1C[C@H]1CCCO1 | inactive |
| CC1(C)OC[C@@H](COC(=O)CCc2ccc(OC[C@@H](O)CNCCNC(=O)N3CCOCC3)cc2)O1 | inactive |
| c1ccc2sc(SNC3CCCCC3)nc2c1 | inactive |
| CCC[C@H]1C(=O)N2C(N(C)C)=Nc3ccc(C)cc3N2C1=O | inactive |
| c1ccc(Cc2c(-c3ccco3)nc3c4ccccc4ccn23)cc1 | inactive |
| CCc1cc(-c2n[nH]c(=S)n2CC(C)C)cs1 | 3.16 µM (active) |
| O=C(Nc1cccc(F)c1)N1CC2(CCN(C(=O)c3csnn3)CC2)C1 | inactive |
| CC1(C)OC2CO[C@]3(COS(N)(=O)=O)OC(C)(C)OC3C2O1 (stereo partly specified) | inactive |
| CCCCC1C(=O)NC(=O)N(C2CCCCC2)C1=O (stereo unspecified) | inactive |
| O=C1C=CC(=O)N1c1ccc(N2CCCCC2)cc1 | 10 µM (active) |
| Cc1cc(-c2csc(N)n2)c(C)n1-c1ccccc1 | inactive |
| O=C1C(c2[nH]c3ccccc3c2O)=Nc2ccccc21 | inactive |
| FC(F)(F)C1CCCN(c2nsc3ccccc23)C1 (stereo unspecified) | 6.31 µM (active) |

| Compound | Potency |
| --- | --- |
| COc1ccc(NC(=O)N2CC3(CCN(C(C)=O)CC3)C2)cc1 | inactive |
| NNc1nnc(Cc2ccncc2)c2ccccc12 | inactive |
| COC(=O)N1CCC2(CCCN(c3ccncc3)C2)CC1 | inactive |
| CCC(C)C(N)C1=NC(C(=O)NC(CC(C)C)C(=O)NC(CCC(=O)O)C(=O)NC(C(=O)NCCCCC2NC(=O)C(CC(N)=O)NC(=O)C(CC(=O)O)NC(=O)C(Cc3cnc[nH]3)NC(=O)C(Cc3ccccc3)NC(=O)C(C(C)CC)NC(=O)C(CCCN)NC2=O)C(C)CC)CS1 (stereo unspecified) | inactive |
| CC(C)Cn1c(=O)c2ccccc2n2c(-c3cccc(Cl)c3)nnc12 | inactive |
| CC(=O)O[C@]1(C(C)=O)CC[C@@H]2[C@@H]3C=C(C)C4=CC(=O)CC[C@@]4(C)[C@H]3CC[C@]21C | inactive |
| NCCCCC(N)C(=O)O (stereo unspecified) | inactive |
| O=C(/C=C/c1cccc(F)c1)NC1CC1 | inactive |
| COc1ccc(-c2oc3cc(OC)ccc3c2C(=O)c2ccc(C#N)cc2)cc1 | inactive |
| CS(=O)(=O)N1CCC2(CCN(c3ccncc3)CC2)CC1 | inactive |
| CCCCCCCCCCCCCCCCO | inactive |
| CN1CC(O)c2cc(N=NC(N)=O)c(O)cc21 (stereo unspecified) | inactive |
| CC(=O)Oc1ccc2c3c1OC1C(OC(C)=O)C=CC4[C@@H](C2)N(C)CC[C@]314 (stereo partly specified) | inactive |
| O=c1c2ccccc2nc(-c2ccccc2)n1-c1ccccn1 | inactive |
| Cn1c(=O)c(-c2ccccc2)nc2cnc(N3CCNCC3)nc21 | inactive |
